Experimental data published in the OligoGym collection.

Target: STX17
Assay: pooled miR-30 sensor sort-seq; sequence = guide strand
Details: shRNA
Further: reference of the scale not given here.

Sequence | sensor-assay potency score (higher = more potent)
TTTGTATCAATTTTCCACCTGT | 0.455
TTCTTCATCATTAAATTGCTTC | 0.0874
TAGTATGAAATGCTCCACCAAC | -1.07
TTGACATGGTCTGCAATGCTGT | -0.961
TTCTTTAACAGGATCTATCATT | -0.828
TTCTGCAGCATTTTGATCTTGA | 0.632
AATGCTGTCAATCTTCTCCTGC | 0.00387
TCAAACTCTGAGAACTAGCTTC | 0.0575
TACTTCTCAATATTTATCTGGT | 0.329
TTCATCATTAAATTGCTTCTTA | 0.611
TTCTACACATCTCAAGTCCTTA | 0.0253
TATATCTGAGTCAAACTCTGAG | 0.23

Target: STYK1
Assay: as above
Details: shRNA

Sequence | sensor-assay potency score (higher = more potent)
TTCATGATACTGTACATGGTAT | -0.548
TATGTCTTAGCTCAGGATGTGT | -0.84
TATTCCTTCATTTCATTCCAAA | -1.26
ATAGTAACCAACAAAGTTGGGA | 0.0523
TTGAGAATAACACTCTTGGGCT | -0.459
TTGAGGTCCAGAACGCTGCTGT | 0.125
TAGAAGAGGCTCTCCACTCTGA | 0.202
ATCCATAGTCATCACATCCCGC | -0.719
TTGAGTTCTTTGTTCTCTGATA | -1.2
ATAGTCATCACATCCCGCCGAC | -0.512
TTGTTCTCTGATAAAAAGCCAC | -1.1
TTTAATGGCAGCTTCTAGGCGC | 0.0946

Target: STYX
Assay: as above
Details: shRNA

Sequence | sensor-assay potency score (higher = more potent)
TAAAATTTCCTGCATCTCTCGT | -0.395
TTGCTTTTCATAGCAGATGAAT | -1.47
TAGGGTAGGTCCACTCCTCGGC | 0.0939
TTCTTTCTTGAACATAAGCAAA | -1.59
TTTCTGTAGTACAGGTAGCTTG | -1
TGTAGTACAGGTAGCTTGCTTT | -0.453
TAGAAATTCACACTCTATGATG | -0.976
TTGCTTCAATATTTTGTCGTAT | -0.787
TAGCAGATGAATATGGGCCTAA | -0.352
TAATACAAAATCTTCTTTCTTG | 0.259
TTCTGTAGTACAGGTAGCTTGC | -0.197
TAAATATCTAAATAACTGCTGA | -0.29
